Experimental data taken from PubChem BioAssay (NCI).
Compounds without any hit were thinned out: in the full panel of roughly 83,000, 20% have a hit.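 Each cell line was grown in a 96-well plate and treated with one concentration of compound for 48 hours. Values below 10 were considered active.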 Values without a mark were called inactive. Activity calls are given as the source filed them.

Tests used:
Experiment in all cases: NCI-60 one-dose screen, 48 h (100 = growth as untreated, 0 = no growth, -100 = all killed)
Conditions in all cases: 10 µM unless noted
SR leukemia = tested on: SR leukemia
RPMI-8226 leukemia = tested on: RPMI-8226 leukemia
OVCAR-8 ovarian = tested on: OVCAR-8 ovarian
OVCAR-5 ovarian = tested on: OVCAR-5 ovarian
OVCAR-4 ovarian = tested on: OVCAR-4 ovarian
SK-OV-3 ovarian = tested on: SK-OV-3 ovarian
IGROV1 ovarian = tested on: IGROV1 ovarian
OVCAR-3 ovarian = tested on: OVCAR-3 ovarian
HS 578T breast = tested on: HS 578T breast
NCI/ADR-RES ovarian = tested on: NCI/ADR-RES ovarian

SMILES | growth (SR leukemia) | growth (RPMI-8226 leukemia) | growth (OVCAR-8 ovarian) | growth (OVCAR-5 ovarian) | growth (OVCAR-4 ovarian) | growth (SK-OV-3 ovarian) | growth (IGROV1 ovarian) | growth (OVCAR-3 ovarian) | growth (HS 578T breast) | growth (NCI/ADR-RES ovarian)
COc1ccc(-c2nc3cc(C(=O)NCc4ccccc4)ccc3n2C2CCCCC2)cc1 | 43.8% | 69.2% | 93% | 84.9% | 80.4% | 102% | 105% | 85.8% | 76.3% | 88.5%
COc1c(B(O)O)cccc1-c1nc2c(F)cc3[nH]ncc3c2c2c1CCCC2 | 1.26% (active) | -11.7% (active) | 15.1% | 7.97% (active) | 6.02% (active) | 18.2% | 7.11% (active) | -0.0178% (active) | 5.7% (active) | 17.7%
CCCC/C=C/[C@@H]1C[C@H]1CCO | 100% | 99.3% | 100% | 89.1% | 107% | 91.8% | 100% | 109% | 101% | 104%
C=C(C)[C@@H]1CC[C@]2(C(=O)N3CCOCC3)CC[C@]3(C)[C@H](CC[C@@H]4[C@@]5(C)C/C(=C/c6ccncc6)C(=O)C(C)(C)[C@@H]5CC[C@]43C)[C@@H]12 | 34.7% | 4.12% (active) | 55.6% | 93.3% | 49.4% | 73.9% | 71.1% | 52.4% | 74.5% | 72.3%
O=C(Nc1ccccc1)Nc1ncnc2c1ncn2-c1ccc(Cl)cc1 | 74.1% | 100% | 83.7% | 74.5% | -29.6% (active) | 75.4% | 78.5% | 99.5% | 79.8% | 74.6%
CCCn1cc2c(=O)nc3sc(Cc4ccccc4)c(C)n3c2n1 | 73.8% | 99.5% | 91.8% | 111% | 99% | 104% | 105% | 99.3% | 99.5% | 96.7%
CCNCCNc1cc(-c2ccc(C(F)(F)F)cc2)c(C#N)c2nc3ccccc3n12 | -47.6% (active) | -38.8% (active) | -47.2% (active) | -61.9% (active) | -61.8% (active) | -94.1% (active) | -78.5% (active) | -88.3% (active) | -46.3% (active) | -49.7% (active)
Cc1sc2nc(NCCc3c[nH]c4ccc(Cl)cc34)[nH]c(=O)c2c1C | 15.7% | 18.8% | 38.5% | 62.5% | 60% | 60.6% | 50.8% | 64.7% | 25.4% | 47.1%
Cc1ccccc1/C=C/C(=O)c1cccc(OCCCCOc2cccc(C(=O)/C=C/c3ccccc3C)c2)c1 | 74.4% | -6.51% (active) | 97.6% | 103% | 87.1% | 107% | 96.6% | 104% | 106% | 99.1%
CC(C)(C)CC(C)(C)NC(=O)Nc1ncccc1OCc1ccccc1 | 89.4% | 84.9% | 99.4% | 91.6% | 84.3% | 104% | 93.9% | 98.5% | 106% | 86.2%
Cn1ccc(=O)c(C(=O)Nc2nsc3ccc([N+](=O)[O-])cc23)c1 | 55.9% | 61.6% | 59.3% | 84% | 53.4% | 30.8% | 27.3% | 75.6% | 54.7% | 68%
CCOC(=O)c1csc(NC(=O)COc2ccc(/C=C3\Oc4ccccc4C3=O)cc2)n1 | 37.9% | 79.5% | 84.7% | 92.1% | 81.6% | 138% | 6.55% (active) | 93.2% | 91.1% | 85.4%
